Test results published in ChEMBL document CHEMBL2218924, “A broad activity screen in support of a chemogenomic map for kinase signalling research and drug discovery” (Biochem J, 2013).

Key:
[1] = target: Homeodomain-interacting protein kinase 3 (Homo sapiens) (UniProt Q9H422); conditions: at 10 µM
[2] = target: T1, Serine/threonine-protein kinase haspin (Homo sapiens) (UniProt Q8TF76); conditions: at 1 µM
T1 sequence (whole entry): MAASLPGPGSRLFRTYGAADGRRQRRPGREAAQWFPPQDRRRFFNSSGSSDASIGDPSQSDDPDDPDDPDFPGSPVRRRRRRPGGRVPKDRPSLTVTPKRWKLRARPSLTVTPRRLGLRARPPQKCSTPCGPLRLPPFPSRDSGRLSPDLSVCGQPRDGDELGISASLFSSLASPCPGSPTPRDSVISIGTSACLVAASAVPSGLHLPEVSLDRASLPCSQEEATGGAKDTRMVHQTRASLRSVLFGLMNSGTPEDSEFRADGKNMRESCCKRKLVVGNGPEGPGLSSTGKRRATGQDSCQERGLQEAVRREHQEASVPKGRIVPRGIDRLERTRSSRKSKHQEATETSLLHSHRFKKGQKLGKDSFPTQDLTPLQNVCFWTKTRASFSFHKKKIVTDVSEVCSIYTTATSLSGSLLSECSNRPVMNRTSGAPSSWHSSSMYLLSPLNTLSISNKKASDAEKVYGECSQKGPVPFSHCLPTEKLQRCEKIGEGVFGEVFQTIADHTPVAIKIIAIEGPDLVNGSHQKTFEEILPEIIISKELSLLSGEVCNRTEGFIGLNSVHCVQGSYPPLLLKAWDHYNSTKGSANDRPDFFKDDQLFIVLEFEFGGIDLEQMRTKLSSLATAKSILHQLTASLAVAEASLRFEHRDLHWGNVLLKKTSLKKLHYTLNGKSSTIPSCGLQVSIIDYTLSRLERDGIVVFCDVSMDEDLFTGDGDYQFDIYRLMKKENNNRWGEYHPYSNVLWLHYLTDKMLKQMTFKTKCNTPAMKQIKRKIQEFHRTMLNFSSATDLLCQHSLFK

[3] = target: T1, Serine/threonine-protein kinase haspin (Homo sapiens); conditions: at 10 µM
[4] = target: Tyrosine-protein kinase HCK (Homo sapiens) (UniProt P08631); conditions: at 1 µM
[5] = target: Tyrosine-protein kinase HCK (Homo sapiens) (UniProt P08631); conditions: at 10 µM
[6] = target: Tyrosine-protein kinase HCK (Homo sapiens) (UniProt P08631); conditions: at 1 µM; remark: listed apart in the source
[7] = target: Tyrosine-protein kinase HCK (Homo sapiens) (UniProt P08631); conditions: at 10 µM; remark: listed apart in the source
[8] = target: Insulin-like growth factor 1 receptor (Homo sapiens) (UniProt P08069); conditions: at 1 µM
[9] = target: Insulin-like growth factor 1 receptor (Homo sapiens) (UniProt P08069); conditions: at 10 µM
[10] = target: Protein kinase C eta type (Homo sapiens) (UniProt P24723); conditions: at 10 µM
[11] = target: Protein kinase C theta type (Homo sapiens) (UniProt Q04759); conditions: at 1 µM
[12] = target: Protein kinase C theta type (Homo sapiens) (UniProt Q04759); conditions: at 10 µM
[13] = target: T2, Serine/threonine-protein kinase D1 (Homo sapiens) (UniProt Q15139); conditions: at 1 µM
T2 sequence (whole entry): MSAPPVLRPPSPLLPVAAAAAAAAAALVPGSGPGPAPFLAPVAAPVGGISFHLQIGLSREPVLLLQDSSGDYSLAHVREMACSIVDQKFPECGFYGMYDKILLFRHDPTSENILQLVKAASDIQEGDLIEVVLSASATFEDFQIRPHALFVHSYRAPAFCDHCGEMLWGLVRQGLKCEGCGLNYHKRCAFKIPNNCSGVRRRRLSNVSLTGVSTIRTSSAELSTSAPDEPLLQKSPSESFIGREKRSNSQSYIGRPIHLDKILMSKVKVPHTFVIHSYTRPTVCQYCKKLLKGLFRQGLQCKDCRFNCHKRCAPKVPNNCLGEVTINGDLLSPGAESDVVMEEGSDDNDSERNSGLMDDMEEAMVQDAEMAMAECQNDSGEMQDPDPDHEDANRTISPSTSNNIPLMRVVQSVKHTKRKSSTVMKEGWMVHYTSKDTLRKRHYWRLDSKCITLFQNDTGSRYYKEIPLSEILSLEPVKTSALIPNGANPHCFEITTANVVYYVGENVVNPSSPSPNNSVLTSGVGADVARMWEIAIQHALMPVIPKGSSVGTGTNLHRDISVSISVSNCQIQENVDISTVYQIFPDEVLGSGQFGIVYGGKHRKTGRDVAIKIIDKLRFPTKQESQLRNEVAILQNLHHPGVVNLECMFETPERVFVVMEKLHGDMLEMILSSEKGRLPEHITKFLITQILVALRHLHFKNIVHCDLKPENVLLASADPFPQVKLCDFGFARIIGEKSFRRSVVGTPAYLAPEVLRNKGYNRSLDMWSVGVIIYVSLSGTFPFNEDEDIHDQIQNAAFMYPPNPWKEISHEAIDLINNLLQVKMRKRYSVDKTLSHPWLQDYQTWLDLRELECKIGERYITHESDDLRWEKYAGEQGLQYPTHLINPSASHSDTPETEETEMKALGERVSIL

[14] = target: T2, Serine/threonine-protein kinase D1 (Homo sapiens); conditions: at 10 µM
[15] = target: T3, Protein kinase C zeta type (Homo sapiens) (UniProt Q05513); conditions: at 10 µM
T3 sequence (whole entry): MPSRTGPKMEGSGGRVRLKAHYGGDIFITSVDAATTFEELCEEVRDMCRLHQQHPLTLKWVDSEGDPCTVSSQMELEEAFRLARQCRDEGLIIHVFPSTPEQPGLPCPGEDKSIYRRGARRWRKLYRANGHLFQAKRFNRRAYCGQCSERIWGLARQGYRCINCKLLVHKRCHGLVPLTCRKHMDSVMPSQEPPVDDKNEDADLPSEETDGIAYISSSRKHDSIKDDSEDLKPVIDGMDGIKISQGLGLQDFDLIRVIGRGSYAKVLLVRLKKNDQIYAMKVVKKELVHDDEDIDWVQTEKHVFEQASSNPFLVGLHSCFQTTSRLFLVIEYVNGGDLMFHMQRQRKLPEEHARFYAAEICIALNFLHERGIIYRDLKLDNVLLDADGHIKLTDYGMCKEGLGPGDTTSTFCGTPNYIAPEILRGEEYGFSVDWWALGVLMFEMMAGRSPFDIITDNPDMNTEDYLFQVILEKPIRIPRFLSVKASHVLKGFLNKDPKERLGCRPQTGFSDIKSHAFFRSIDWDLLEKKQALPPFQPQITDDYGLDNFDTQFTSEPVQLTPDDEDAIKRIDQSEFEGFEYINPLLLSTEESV

[16] = target: Protein kinase C eta type (Homo sapiens) (UniProt P24723); conditions: at 1 µM
[17] = target: T4, Protein kinase C iota type (Homo sapiens) (UniProt P41743); conditions: at 1 µM
T4 sequence (whole entry): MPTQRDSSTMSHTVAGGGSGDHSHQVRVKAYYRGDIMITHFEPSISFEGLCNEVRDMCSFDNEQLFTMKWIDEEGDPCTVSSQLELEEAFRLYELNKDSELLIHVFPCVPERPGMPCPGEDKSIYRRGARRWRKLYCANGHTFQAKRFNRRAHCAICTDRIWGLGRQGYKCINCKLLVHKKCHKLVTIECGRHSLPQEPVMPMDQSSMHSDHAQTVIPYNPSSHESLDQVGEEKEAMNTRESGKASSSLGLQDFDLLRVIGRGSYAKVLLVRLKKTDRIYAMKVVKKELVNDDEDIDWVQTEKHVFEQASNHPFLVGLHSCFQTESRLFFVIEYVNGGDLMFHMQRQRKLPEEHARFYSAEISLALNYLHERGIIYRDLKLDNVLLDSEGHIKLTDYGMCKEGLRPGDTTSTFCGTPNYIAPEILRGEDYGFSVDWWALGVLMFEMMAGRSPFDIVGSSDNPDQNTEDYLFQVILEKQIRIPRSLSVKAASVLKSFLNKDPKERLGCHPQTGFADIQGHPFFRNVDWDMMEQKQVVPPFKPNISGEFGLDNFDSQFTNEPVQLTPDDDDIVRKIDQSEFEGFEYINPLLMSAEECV

[18] = target: T4, Protein kinase C iota type (Homo sapiens); conditions: at 10 µM
[19] = target: T5, Serine/threonine-protein kinase D2 (Homo sapiens) (UniProt Q9BZL6); conditions: at 1 µM
T5 sequence (whole entry): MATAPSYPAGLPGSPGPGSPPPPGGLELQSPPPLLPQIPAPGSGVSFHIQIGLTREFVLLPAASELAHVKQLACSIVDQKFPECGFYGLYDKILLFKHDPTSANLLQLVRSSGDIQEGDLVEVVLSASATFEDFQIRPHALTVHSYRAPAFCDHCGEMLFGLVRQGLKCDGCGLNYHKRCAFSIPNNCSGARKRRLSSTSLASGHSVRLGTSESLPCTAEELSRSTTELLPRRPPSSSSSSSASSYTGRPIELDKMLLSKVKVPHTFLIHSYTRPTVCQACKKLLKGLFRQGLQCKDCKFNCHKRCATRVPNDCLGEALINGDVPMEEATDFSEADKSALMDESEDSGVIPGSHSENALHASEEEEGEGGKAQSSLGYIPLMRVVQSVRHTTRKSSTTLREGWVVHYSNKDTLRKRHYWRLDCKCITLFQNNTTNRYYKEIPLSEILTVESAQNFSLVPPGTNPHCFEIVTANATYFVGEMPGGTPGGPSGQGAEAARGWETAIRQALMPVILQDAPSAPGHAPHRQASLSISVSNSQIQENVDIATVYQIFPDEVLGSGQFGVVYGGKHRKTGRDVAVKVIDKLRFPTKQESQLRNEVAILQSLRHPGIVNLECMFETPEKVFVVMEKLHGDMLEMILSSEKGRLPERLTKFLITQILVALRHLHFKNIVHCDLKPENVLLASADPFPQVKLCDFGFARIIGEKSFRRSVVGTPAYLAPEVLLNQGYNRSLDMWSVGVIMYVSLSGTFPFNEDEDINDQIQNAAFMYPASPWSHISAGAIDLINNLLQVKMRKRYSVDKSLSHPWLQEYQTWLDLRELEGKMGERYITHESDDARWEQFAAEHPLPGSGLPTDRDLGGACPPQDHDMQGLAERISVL

[20] = target: T5, Serine/threonine-protein kinase D2 (Homo sapiens); conditions: at 10 µM

Sequence of Insulin-like growth factor 1 receptor (Homo sapiens) (P08069 31-736 limits assumed): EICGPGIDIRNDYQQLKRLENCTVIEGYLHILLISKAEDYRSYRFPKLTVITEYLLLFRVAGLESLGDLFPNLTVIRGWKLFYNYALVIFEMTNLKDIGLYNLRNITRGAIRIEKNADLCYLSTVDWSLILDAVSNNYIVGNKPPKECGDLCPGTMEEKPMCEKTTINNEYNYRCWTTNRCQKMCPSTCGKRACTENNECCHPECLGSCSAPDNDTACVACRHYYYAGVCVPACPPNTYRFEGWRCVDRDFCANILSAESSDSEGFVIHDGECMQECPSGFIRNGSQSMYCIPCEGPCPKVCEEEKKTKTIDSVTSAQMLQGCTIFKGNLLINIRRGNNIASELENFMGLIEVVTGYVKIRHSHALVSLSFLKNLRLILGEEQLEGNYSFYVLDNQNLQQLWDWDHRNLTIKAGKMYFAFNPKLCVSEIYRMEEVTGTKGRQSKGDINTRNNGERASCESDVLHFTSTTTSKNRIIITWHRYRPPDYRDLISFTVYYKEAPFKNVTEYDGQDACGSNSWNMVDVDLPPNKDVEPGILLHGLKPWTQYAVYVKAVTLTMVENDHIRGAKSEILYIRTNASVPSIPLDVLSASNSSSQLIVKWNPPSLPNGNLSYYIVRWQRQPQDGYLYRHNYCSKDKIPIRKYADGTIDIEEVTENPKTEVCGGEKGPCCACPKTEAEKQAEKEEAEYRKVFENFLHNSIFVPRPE
Sequence of Insulin-like growth factor 1 receptor (Homo sapiens) (P08069 741-1367 limits assumed): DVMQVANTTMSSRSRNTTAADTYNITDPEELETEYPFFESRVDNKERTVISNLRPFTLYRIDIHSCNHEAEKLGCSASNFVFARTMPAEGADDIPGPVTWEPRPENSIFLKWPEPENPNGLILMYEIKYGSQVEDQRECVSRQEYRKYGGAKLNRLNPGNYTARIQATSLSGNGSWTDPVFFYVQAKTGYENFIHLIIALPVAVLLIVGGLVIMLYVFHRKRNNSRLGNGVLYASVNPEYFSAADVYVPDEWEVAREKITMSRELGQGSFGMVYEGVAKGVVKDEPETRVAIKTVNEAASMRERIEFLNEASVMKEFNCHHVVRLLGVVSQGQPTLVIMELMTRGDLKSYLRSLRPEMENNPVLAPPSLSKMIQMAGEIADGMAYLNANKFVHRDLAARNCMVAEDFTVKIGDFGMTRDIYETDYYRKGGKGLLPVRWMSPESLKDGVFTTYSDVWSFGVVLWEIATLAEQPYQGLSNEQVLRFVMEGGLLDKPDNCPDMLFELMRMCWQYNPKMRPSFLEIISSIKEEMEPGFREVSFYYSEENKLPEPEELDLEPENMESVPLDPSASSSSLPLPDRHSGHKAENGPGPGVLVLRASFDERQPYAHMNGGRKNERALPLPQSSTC
Sequence of Protein kinase C eta type (Homo sapiens) (P24723 whole entry): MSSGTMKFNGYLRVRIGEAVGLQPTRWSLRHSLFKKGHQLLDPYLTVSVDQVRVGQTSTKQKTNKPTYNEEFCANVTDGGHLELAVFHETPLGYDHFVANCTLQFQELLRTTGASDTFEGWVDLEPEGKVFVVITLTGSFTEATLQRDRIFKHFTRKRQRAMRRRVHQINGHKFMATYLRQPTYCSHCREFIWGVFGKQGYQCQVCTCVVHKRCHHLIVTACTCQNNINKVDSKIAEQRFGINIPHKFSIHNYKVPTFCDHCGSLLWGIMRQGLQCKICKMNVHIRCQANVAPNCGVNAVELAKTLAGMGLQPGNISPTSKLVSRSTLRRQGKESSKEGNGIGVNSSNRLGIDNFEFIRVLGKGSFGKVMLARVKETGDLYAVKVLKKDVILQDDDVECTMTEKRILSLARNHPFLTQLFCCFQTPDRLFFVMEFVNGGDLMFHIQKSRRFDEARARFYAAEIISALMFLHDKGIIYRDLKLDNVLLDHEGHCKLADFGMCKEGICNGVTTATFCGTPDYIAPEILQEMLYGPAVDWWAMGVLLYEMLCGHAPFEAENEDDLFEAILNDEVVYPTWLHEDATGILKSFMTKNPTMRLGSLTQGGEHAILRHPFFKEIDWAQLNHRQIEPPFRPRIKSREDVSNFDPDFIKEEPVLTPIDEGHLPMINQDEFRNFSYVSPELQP
Sequence of Tyrosine-protein kinase HCK (Homo sapiens) (P08631 2-526 limits assumed): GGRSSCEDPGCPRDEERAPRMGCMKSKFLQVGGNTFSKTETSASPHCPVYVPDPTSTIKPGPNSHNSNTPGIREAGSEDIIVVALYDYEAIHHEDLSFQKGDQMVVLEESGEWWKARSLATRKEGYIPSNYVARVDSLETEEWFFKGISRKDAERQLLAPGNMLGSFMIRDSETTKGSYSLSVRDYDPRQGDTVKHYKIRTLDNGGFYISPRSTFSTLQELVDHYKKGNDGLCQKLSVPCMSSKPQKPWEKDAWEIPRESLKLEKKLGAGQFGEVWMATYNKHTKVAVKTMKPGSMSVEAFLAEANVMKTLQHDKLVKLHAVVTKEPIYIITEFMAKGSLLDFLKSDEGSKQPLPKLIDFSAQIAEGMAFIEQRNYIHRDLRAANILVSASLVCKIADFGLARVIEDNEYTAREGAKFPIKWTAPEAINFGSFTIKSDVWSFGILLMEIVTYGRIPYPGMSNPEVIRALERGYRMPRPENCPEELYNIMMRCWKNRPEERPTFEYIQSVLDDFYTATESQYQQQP
Sequence of Homeodomain-interacting protein kinase 3 (Homo sapiens) (Q9H422 whole entry, looked up): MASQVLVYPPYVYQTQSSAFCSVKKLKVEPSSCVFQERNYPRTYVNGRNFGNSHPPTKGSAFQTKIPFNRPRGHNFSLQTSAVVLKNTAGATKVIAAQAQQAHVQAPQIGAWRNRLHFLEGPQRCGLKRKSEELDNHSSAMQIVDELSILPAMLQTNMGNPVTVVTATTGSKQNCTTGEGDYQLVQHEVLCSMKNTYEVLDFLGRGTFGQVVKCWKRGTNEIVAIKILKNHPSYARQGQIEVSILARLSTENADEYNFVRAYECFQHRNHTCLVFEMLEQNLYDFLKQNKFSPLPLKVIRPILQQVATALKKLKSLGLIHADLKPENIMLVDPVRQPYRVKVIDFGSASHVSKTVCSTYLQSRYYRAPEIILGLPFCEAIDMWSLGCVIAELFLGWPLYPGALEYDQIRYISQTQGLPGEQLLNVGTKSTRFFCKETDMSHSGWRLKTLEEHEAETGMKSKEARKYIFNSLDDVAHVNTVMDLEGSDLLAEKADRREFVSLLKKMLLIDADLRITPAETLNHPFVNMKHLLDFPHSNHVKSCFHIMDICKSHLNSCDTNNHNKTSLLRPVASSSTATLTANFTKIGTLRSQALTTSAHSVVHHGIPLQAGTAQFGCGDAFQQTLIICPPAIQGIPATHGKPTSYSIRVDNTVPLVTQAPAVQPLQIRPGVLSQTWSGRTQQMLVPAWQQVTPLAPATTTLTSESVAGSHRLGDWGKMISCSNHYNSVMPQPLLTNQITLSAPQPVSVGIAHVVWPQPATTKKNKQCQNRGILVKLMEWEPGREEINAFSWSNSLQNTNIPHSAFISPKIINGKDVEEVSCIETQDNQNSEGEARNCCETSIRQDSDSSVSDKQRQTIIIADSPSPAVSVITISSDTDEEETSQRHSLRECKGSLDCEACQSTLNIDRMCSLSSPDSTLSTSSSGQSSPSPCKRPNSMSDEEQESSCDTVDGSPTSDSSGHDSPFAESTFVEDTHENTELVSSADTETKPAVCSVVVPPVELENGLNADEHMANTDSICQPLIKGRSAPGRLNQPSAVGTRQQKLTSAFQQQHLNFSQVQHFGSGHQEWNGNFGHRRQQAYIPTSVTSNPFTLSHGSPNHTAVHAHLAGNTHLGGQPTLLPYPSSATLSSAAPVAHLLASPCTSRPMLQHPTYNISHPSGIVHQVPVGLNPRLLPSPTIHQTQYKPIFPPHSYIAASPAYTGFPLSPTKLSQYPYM
Sequence of Protein kinase C theta type (Homo sapiens) (Q04759 whole entry, looked up): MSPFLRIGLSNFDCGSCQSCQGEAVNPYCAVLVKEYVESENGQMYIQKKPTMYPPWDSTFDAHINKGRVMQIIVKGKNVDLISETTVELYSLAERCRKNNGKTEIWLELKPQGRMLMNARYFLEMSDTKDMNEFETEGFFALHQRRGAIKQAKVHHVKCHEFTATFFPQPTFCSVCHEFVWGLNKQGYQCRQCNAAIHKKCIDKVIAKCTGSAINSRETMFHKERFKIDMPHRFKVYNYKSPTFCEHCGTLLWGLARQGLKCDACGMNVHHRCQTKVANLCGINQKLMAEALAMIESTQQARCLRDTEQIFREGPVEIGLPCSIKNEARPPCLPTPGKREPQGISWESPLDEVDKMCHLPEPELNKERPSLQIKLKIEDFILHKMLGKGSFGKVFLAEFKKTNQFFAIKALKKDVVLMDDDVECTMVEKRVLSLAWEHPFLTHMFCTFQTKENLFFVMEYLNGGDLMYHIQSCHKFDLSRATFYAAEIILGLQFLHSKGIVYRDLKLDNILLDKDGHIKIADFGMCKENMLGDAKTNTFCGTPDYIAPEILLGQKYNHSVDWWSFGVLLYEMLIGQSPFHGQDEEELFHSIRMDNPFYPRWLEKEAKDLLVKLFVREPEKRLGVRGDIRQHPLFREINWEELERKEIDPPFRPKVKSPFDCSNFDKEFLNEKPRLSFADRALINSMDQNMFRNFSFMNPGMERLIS

Row | SMILES | residual activity [1] [%] | residual activity [2] [%] | residual activity [3] [%] | residual activity [4] [%] | residual activity [5] [%] | residual activity [6] [%] | residual activity [7] [%] | residual activity [8] [%] | residual activity [9] [%] | residual activity [10] [%] | residual activity [11] [%] | residual activity [12] [%] | residual activity [13] [%] | residual activity [14] [%] | residual activity [15] [%] | residual activity [16] [%] | residual activity [17] | residual activity [18] [%] | residual activity [19] [%] | residual activity [20] [%]
1 | O=C(c1cc2cc(O)ccc2[nH]1)c1cc2cc(O)ccc2[nH]1 | 25 | 39 | 7 | 23 | 5 | 8 | 3 | 65 | 63 | 77 | 83 | 67 | 80 | 23 |  |  |  |  |  | 
2 | CC(C)c1nn(-c2c(Cl)cccc2Cl)c2nc(Cc3ccc(OCCO)cc3)[nH]c(=O)c12 | 103 | 97 | 56 | 75 | 56 | 98 | 86 | 135 | 103 | 91 | 90 | 80 |  | 95 | 93 | 92 | 99% (inactive) | 102 | 95 | 91
3 | COc1cc2nccc(Oc3ccc(NC(=S)NC(=O)c4ccccc4C)cc3)c2cc1OC | 101 | 80 | 35 | 7 | 1 | 11 | 3 | 120 | 148 | 71 | 89 | 97 | 87 | 89 |  | 98 | 88% (inactive) | 82 |  | 
4 | O=c1cc(N2CCOCC2)oc2c1ccc1ccccc12 | 21 | 74 | 26 | 85 | 77 | 101 | 110 |  |  | 79 | 94 | 105 | 77 | 79 | 91 | 94 | 85% (inactive) | 97 | 100 | 94
5 | CC(C)N(CCC(=O)c1ccc2ccccc2c1)Cc1ccccc1 | 100 | 81 | 66 | 79 | 64 |  |  |  |  | 76 |  |  | 74 | 84 |  |  | 77% (inactive) | 72 |  | 
6 | Nc1ncnc2c1cnn2-c1ccccc1 | 94 |  | 83 | 83 | 68 | 96 | 85 | 140 | 129 | 76 |  |  | 92 |  |  | 102 | 102% (inactive) | 98 |  | 
7 | O=c1cc(N2CCNCC2)oc2c(-c3ccccc3)cccc12 | 99 | 83 | 38 | 79 | 66 |  | 95 |  | 149 | 82 | 102 | 94 | 96 | 90 |  | 99 | 93% (inactive) | 71 | 102 | 
